# In publication PMC7862700, “An all-to-all approach to the identification of sequence-specific readers for epigenetic DNA modifications on cytosine”:
# Experiments:
# Experiment in all cases: DAPPL (digital affinity profiling via proximity ligation, sequencing); 10 mM Tris-HCl pH 7.5, 50 mM NaCl, 1 mM DTT, 4% glycerol, room temperature, 30 min; GST-TFs on glutathione beads, 16-mer random dsDNA library, 0.1% formaldehyde crosslink after washing; high values mean tight binding
# [1] = target: T1, FEV (Homo sapiens, UniProt Q99581 1-238); settings: protein: recombinant; tags: N-terminal GST; dsDNA, one strand shown
# T1 sequence: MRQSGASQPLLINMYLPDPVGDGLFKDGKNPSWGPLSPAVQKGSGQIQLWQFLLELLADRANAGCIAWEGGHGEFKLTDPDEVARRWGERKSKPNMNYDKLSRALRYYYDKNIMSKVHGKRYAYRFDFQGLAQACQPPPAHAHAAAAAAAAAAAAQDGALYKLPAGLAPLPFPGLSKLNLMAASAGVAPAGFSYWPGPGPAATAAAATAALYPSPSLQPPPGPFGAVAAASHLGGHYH
# In short: (§1)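 Sequencing on an Illumina NextSeq500 followed washing, crosslinking with 0.1% formaldehyde, proximity ligation (BsaI/T4 ligase, 1 h, 37 °C) and PCR amplification of pools that had been incubated for 30 min at room temperature with 200 nmole of a random double-stranded 16-mer DNA library in Tris/NaCl/DTT/glycerol buffer. Each pool held DNA-barcoded human transcription factors, expressed in yeast as GST fusions and captured on glutathione beads, plus a tag-only sample. Binding signal is a hexamer's read frequency for a factor divided by its frequency in the tag-only sample.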
# [2] = target: ETV5 (Homo sapiens, UniProt P41161 1-510); settings: protein: recombinant; tags: N-terminal GST; dsDNA, one strand shown
# In short: as §1
# [3] = target: HSF1 (Homo sapiens, UniProt Q00613 1-529); settings: protein: recombinant; tags: N-terminal GST; chain copies: 3; dsDNA, one strand shown
# In short: as §1
# [4] = target: ELF4 (Homo sapiens, UniProt Q99607 1-663); settings: protein: recombinant; tags: N-terminal GST; dsDNA, one strand shown
# In short: as §1
# [5] = target: T2, ELK4 (Homo sapiens, UniProt P28324-2 1-405); settings: protein: recombinant; tags: N-terminal GST; dsDNA, one strand shown
# T2 sequence: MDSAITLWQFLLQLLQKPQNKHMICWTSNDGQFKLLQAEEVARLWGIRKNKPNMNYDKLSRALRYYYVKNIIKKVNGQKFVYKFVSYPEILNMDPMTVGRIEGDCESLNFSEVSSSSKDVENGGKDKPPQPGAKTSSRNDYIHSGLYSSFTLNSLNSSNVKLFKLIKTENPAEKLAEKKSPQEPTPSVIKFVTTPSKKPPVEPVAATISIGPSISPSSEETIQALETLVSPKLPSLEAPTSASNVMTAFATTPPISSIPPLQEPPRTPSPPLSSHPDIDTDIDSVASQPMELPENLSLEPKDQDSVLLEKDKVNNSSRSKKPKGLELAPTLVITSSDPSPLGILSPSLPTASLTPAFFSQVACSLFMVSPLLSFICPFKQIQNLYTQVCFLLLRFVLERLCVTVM
# In short: as §1
# [6] = target: T3, ELF3 (Homo sapiens, UniProt P78545 1-371); settings: protein: recombinant; tags: N-terminal GST; dsDNA, one strand shown
# T3 sequence: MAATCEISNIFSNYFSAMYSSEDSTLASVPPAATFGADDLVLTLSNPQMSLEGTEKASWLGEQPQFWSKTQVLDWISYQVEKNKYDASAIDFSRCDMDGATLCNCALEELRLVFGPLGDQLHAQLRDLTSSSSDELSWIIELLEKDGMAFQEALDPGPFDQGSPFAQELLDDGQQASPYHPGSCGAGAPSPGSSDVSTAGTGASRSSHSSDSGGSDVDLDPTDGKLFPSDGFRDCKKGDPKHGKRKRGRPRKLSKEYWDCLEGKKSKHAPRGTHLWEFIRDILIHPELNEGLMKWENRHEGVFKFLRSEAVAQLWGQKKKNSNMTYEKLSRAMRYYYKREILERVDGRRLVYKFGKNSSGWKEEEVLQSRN
# In short: as §1
# [7] = target: CRX (Homo sapiens, UniProt O43186 1-299); settings: protein: recombinant; tags: N-terminal GST; dsDNA, one strand shown
# In short: as §1
# [8] = target: T4, ERF (Homo sapiens, UniProt P50548 1-548); settings: protein: recombinant; tags: N-terminal GST; dsDNA, one strand shown
# T4 sequence: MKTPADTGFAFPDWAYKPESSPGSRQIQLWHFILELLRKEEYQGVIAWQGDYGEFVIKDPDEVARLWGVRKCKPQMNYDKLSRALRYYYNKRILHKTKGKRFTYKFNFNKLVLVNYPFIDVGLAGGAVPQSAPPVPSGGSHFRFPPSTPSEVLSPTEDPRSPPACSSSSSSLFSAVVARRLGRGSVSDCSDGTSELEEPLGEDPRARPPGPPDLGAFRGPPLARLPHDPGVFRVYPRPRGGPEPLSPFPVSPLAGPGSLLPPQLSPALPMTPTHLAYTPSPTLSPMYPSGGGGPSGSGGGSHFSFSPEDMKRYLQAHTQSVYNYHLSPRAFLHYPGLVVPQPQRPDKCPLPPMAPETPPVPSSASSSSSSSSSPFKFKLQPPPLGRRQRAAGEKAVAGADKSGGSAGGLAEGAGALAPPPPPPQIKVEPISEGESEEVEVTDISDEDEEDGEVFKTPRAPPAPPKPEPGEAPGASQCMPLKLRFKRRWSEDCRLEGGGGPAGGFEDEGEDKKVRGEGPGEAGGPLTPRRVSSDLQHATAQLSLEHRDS
# In short: as §1
# [9] = target: T5, ETV3L (Homo sapiens, UniProt Q6ZN32 1-361); settings: protein: recombinant; tags: N-terminal GST; dsDNA, one strand shown
# T5 sequence: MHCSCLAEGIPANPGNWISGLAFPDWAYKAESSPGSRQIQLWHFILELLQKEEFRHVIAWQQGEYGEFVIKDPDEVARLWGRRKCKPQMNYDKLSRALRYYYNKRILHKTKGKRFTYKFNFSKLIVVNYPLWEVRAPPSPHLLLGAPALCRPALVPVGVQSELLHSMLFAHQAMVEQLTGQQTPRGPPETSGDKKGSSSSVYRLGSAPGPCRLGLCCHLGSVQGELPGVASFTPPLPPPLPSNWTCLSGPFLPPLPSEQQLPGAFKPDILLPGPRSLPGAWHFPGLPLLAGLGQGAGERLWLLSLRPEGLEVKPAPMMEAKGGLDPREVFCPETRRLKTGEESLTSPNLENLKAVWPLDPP
# In short: as §1
# [10] = target: T6, ETS2 (Homo sapiens, UniProt P15036 1-469); settings: protein: recombinant; tags: N-terminal GST; dsDNA, one strand shown
# T6 sequence: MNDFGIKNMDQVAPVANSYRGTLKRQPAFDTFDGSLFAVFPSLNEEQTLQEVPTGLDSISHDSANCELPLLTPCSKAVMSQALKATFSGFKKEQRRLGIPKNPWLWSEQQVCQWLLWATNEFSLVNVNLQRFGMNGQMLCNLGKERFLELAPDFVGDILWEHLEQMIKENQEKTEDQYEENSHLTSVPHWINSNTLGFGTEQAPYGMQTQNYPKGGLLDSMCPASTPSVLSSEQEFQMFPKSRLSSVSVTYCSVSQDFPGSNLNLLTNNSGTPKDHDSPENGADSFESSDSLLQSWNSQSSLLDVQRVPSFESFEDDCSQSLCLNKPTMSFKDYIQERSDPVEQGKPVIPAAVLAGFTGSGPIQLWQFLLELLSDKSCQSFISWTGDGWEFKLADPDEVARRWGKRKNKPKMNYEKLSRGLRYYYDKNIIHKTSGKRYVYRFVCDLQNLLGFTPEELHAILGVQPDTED
# In short: as §1
# [11] = target: T7, SPDEF (Homo sapiens, UniProt O95238 1-335); settings: protein: recombinant; tags: N-terminal GST; dsDNA, one strand shown
# T7 sequence: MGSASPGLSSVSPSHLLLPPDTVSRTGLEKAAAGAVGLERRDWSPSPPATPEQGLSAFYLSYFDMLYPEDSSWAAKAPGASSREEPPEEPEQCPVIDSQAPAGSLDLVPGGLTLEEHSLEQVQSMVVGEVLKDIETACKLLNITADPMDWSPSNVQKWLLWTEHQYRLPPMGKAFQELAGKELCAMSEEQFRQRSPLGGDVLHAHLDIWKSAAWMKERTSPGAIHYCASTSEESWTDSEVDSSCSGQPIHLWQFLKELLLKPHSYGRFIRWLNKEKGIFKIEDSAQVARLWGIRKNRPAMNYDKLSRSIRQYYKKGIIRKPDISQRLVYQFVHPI
# In short: as §1
# [12] = target: T8, ETV7 (Homo sapiens, UniProt Q9Y603 1-341); settings: protein: recombinant; tags: N-terminal GST; dsDNA, one strand shown
# T8 sequence: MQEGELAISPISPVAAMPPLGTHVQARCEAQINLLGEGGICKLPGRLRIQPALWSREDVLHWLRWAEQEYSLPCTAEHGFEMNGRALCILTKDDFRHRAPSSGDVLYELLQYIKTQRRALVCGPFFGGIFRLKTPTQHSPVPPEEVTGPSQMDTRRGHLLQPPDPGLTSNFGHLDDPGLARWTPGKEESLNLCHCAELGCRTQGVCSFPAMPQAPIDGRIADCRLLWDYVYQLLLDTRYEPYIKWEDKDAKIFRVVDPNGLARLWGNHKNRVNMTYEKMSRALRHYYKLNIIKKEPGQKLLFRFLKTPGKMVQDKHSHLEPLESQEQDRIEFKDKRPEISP
# In short: as §1
# [13] = target: T9, ELF5 (Homo sapiens, UniProt Q9UKW6-2 1-255); settings: protein: recombinant; tags: N-terminal GST; dsDNA, one strand shown
# T9 sequence: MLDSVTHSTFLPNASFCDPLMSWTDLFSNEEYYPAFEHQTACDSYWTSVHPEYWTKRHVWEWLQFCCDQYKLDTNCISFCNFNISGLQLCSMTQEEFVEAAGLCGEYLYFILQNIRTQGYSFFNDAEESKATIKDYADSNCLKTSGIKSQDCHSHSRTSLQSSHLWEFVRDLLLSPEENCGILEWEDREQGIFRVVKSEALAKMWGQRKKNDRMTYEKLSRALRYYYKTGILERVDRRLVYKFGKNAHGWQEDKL
# In short: as §1
# [14] = target: T10, ETV3 (Homo sapiens, UniProt P41162-2 1-143); settings: protein: recombinant; tags: N-terminal GST; dsDNA, one strand shown
# T10 sequence: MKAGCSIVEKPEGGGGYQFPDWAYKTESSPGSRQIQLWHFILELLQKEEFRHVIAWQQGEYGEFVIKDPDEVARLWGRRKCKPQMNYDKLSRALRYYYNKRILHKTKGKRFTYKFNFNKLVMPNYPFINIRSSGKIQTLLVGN
# In short: as §1
# [15] = target: ETV6 (Homo sapiens, UniProt P41212 1-452); settings: protein: recombinant; tags: N-terminal GST; dsDNA, one strand shown
# In short: as §1
# Sequence of ETV6 (P41212 whole entry): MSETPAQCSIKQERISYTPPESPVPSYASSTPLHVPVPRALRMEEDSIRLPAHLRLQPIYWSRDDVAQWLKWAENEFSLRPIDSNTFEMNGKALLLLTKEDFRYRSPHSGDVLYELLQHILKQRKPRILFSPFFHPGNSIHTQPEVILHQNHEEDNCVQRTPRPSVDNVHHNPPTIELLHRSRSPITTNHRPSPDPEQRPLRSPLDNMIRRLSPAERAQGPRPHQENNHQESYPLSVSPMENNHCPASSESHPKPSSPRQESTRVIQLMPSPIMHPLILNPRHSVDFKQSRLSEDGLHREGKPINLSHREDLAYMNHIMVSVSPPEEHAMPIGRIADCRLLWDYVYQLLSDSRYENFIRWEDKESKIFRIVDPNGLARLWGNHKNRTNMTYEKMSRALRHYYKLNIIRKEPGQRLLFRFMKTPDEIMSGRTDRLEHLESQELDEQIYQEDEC
# Sequence of ELF4 (Q99607 whole entry): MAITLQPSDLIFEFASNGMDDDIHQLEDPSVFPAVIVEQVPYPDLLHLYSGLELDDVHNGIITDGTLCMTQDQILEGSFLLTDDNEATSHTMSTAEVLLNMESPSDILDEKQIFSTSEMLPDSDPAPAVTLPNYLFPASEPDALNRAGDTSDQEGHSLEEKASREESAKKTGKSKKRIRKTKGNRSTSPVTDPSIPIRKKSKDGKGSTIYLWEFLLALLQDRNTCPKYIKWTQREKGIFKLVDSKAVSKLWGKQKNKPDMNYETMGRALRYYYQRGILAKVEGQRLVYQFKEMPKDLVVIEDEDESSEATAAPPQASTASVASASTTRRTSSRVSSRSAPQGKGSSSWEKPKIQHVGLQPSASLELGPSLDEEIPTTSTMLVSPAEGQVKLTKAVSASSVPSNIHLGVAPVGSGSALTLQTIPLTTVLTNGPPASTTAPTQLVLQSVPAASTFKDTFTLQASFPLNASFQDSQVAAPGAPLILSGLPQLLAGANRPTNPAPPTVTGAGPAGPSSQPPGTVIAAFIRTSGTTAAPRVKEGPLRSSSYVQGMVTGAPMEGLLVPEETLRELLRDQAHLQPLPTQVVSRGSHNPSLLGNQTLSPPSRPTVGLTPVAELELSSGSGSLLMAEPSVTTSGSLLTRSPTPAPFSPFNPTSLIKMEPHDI
# Sequence of HSF1 (Q00613 whole entry): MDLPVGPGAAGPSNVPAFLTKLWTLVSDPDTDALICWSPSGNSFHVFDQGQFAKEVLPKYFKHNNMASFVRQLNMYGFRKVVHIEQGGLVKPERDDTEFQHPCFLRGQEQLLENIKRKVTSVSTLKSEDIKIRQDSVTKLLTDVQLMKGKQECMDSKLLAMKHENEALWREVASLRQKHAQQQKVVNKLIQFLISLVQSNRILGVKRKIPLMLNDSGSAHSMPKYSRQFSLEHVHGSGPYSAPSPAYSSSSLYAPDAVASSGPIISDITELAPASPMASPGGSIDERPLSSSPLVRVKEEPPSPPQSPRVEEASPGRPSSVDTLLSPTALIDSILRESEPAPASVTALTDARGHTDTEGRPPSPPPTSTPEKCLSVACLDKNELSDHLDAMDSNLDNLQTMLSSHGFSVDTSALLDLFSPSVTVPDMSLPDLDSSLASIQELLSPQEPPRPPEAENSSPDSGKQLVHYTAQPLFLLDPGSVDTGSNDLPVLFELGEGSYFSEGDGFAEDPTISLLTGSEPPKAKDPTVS
# Sequence of ETV5 (P41161 whole entry): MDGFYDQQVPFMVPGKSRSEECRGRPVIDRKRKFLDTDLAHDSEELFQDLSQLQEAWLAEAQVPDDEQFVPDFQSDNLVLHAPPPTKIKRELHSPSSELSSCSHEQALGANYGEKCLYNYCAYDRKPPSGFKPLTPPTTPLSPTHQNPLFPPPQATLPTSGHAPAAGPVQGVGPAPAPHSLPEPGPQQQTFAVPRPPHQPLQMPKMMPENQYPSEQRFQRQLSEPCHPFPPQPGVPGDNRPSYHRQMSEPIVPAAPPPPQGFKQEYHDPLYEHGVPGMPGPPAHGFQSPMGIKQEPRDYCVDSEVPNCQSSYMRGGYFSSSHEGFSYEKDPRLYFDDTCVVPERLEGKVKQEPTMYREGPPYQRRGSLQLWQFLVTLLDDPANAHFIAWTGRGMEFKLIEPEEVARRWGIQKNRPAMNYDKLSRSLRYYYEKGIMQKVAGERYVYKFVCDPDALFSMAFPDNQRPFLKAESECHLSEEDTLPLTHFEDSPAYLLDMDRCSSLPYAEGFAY
# Sequence of CRX (O43186 whole entry): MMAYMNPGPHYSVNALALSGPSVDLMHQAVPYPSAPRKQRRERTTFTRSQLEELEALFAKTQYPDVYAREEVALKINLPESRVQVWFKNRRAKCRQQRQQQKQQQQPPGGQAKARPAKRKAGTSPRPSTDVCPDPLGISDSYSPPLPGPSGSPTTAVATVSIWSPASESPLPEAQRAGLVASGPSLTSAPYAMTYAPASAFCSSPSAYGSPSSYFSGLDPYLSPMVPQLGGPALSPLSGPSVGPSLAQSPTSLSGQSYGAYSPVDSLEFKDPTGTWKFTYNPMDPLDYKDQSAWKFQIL
sequence,measurement,setting,value
CCAAAT,binding signal,[1],"1.08 fold enrichment (6-mer frequency, TF over GST control)"
same,binding signal,[2],"1.06 fold enrichment (6-mer frequency, TF over GST control)"
same,binding signal,[3],"1.02 fold enrichment (6-mer frequency, TF over GST control)"
same,binding signal,[4],"1.17 fold enrichment (6-mer frequency, TF over GST control)"
same,binding signal,[5],"1.04 fold enrichment (6-mer frequency, TF over GST control)"
same,binding signal,[6],"1.11 fold enrichment (6-mer frequency, TF over GST control)"
same,binding signal,[7],"1.18 fold enrichment (6-mer frequency, TF over GST control)"
same,binding signal,[8],"1.11 fold enrichment (6-mer frequency, TF over GST control)"
same,binding signal,[9],"1.02 fold enrichment (6-mer frequency, TF over GST control)"
same,binding signal,[10],"1.08 fold enrichment (6-mer frequency, TF over GST control)"
same,binding signal,[11],"1.05 fold enrichment (6-mer frequency, TF over GST control)"
same,binding signal,[12],"1.06 fold enrichment (6-mer frequency, TF over GST control)"
same,binding signal,[13],"1.01 fold enrichment (6-mer frequency, TF over GST control)"
same,binding signal,[14],"1.03 fold enrichment (6-mer frequency, TF over GST control)"
same,binding signal,[15],"1.06 fold enrichment (6-mer frequency, TF over GST control)"
